hcDAF12 agonist – H. contortus DAF-12 nuclear receptor activators, primary screen, cell-based, luminescence, HEK293, lit1-tk-luc reporter; HEK293 hcDAF-12 lit1-tk-luc reporter; 0% DMSO, 100% Δ7-dafachronic acid; activation, % at 6.8 µM; 1.4% of 370,000 active;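 active = activation above the mean of all tested compounds plus 3 SD, cut at about 5.5% in these data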;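 also: 100% = response to 3 µM Δ7-dafachronic acid high control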
DAX1 inh-1 – DAX1 (NR0B1) inhibitors, primary screen, cell-based, HEK293, Gal4-DAX1, luciferase luminescence; 0.99% of 340,000 active; inhibition, % at 6.75 µM; Nuclear receptor subfamily 0 group B member 1 (Homo sapiens), P51843; AID 504766, 2011; HEK293 Gal4-DAX1 luciferase reporter;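 active = inhibition above the mean over all tested compounds plus 3 SD, cut at about 4.2% in these data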;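 also: 0% = DAX1-transfected cells with DMSO and 100% = empty-vector control cells with DMSO; inhibition shows as a rise in luminescence from relieved DAX1 repression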
Target sequence (P51843 207-470 limits assumed): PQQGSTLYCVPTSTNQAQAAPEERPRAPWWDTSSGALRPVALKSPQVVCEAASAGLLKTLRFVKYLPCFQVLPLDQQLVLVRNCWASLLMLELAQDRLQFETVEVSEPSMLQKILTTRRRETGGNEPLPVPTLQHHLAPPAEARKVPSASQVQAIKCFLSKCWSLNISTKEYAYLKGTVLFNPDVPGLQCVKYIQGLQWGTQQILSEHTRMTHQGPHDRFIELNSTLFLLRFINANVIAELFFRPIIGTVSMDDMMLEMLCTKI
hgDAF12 agonist – H. glycines DAF-12 receptor agonists, primary screen, cell-based, luminescence, HEK293, GAL4 fusion, UAS-luciferase | HEK293 GAL4-hgDAF12 UAS-luciferase reporter, agonist luminescence; normalized to butyrate control | activation, % at 6.8 µM | 1.8% of 370,000 active;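 active = activation above a cutoff set at the mean of all screened compounds plus 3 SD, cut at about 10% in these data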;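 also: 0% = DMSO wells and 100% = sodium butyrate wells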
ssDAF12 agonist – S. stercoralis DAF-12 nuclear receptor activators, primary screen, cell-based, luminescence, HEK293, GRIP1 co-expression, lit1-tk-luc; Nuclear hormone receptor DAF-12 (Strongyloides stercoralis); HEK293 ssDAF-12/GRIP1 lit1-tk-luc reporter; % of 3 µM dafachronic acid response; activation, % at 6.8 µM; 1% of 370,000 active;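 active = activation above the mean over all tested compounds plus 3 SD, cut at about 0.9% in these data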;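 also: 0% = DMSO-only wells and 100% = 3 µM delta7-dafachronic acid wells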
AHR act – AHR activators, primary screen, cell-based, luminescence, luciferase reporter, human | AHR-responsive luciferase reporter cells | activation, % at 5 µM | 2.5% of 320,000 active | AID 2796, 2010; in the data active = activation above about 47%;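 also: 0% = vehicle wells and 100% = reference agonist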
DAX1 inh-2 – DAX1 (NR0B1) inhibitors on StAR promoter, primary screen, cell-based, luminescence, SF-1 (NR5A1), full-length DAX-1. 1.1% of 370,000 active. HEK293T StAR-luciferase reporter, SF-1/DAX-1 repression relief. inhibition, % at 6.8 µM;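 active = inhibition above the mean over all tested compounds plus 3 SD, cut at about 3.6% in these data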;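 also: 0% = DAX-1 cells with DMSO and 100% = cells lacking DAX-1 with DMSO; higher inhibition means more luminescence from relief of DAX-1 repression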
* hit, by the source's call; / = no result shown. Rows were chosen to be rich in hits. Some 5.7% of all compounds tested hit in one or more screens of this group.

SMILES	hcDAF12 agonist	DAX1 inh-1	hgDAF12 agonist	ssDAF12 agonist	AHR act	DAX1 inh-2
O=C(NC(=S)NNC(=O)[C@H]1C[C@@H]1c1ccccc1)c1ccc(F)cc1	0	0	4	-1	3	0
COCCCNC(=O)C1Cc2cc(S(=O)(=O)N3CCCC3)ccc2N1C(C)=O (stereo not drawn)	-1	0	0	-1	-1	0
O=C1CC(O)C(Cc2ccccc2)N1 (stereo not drawn)	-1	/	3	0	/	0
COCCCNC(=S)NC(=O)c1ccc(C)cc1	6.2*	1	13*	1	21	3
Cc1nc2c3cnn(-c4ccccc4)c3ncn2n1	4	1	1	0	69*	0
COc1ccc(CNC(=O)COC(=O)c2ccccc2OCC(=O)Nc2ccc(SC(F)F)cc2)cc1	1	6.5*	2	-1	0	1
O=C(Nc1cccc(Cl)c1)Nc1cccc(C(=O)O)c1	1	/	10	1	-5	1
O=c1c2cc3cc(Cl)ccc3nc2ncn1Cc1ccc(Oc2ccccc2)cc1	5.9*	/	-1	-1	/	-1
C=C(C)Cn1c(=O)c(NC(=O)c2ccccc2)c2n(c1=S)CCC2	1	0	2	-1	5	0
Cc1cccc2c(C(=O)O)c3cccc(C)c3nc12	5	0	7	1.3*	0	0
Cc1sc2ncnc(N/N=C/c3ccc(O)cc3)c2c1C	0	-1	2	0	28	-1
O=C(CCS(=O)(=O)Cc1ccccc1)Nc1ncc([N+](=O)[O-])s1	1	0	0	1	22	4.0*
CC1CCC/C(=N\NC(=S)Nc2ccccc2)C1 (stereo not drawn)	4	1	2	-1	22	0
COc1ccccc1NC(=O)COC(=O)Cc1c[nH]c2ccccc12	6.3*	0	1	0	19	1
O=C(N/N=C1\CCc2ccccc21)c1ccccc1O	6.1*	0	8	1	3	4.4*
COc1cc(C(=O)Nc2c(C(=O)O)[nH]c3ccc(C)cc23)cc(OC)c1OC	6.1*	2	5	0	/	0
O=C(NCCc1cccs1)C1CC(c2ccccc2[N+](=O)[O-])=NO1 (stereo not drawn)	5.8*	3	5	0	13	2
COc1ccc(Cc2c(C3CCCCC3)nc3ccc(C)cn23)c(C)c1	0	/	0	0	/	-1
Cc1c(P(=O)(c2ccccc2)c2ccccc2)c2ccccc2n1C	-3	/	1	-1	/	-1
CCOc1cc(/C=C2/SC(=S)N(Cc3ccccc3)C2=O)ccc1O	6.4*	-1	9	0	-1	0
Cc1cc(Nc2ccc(C)c(Br)c2)n2nc(C)nc2n1	-1	4.4*	0	-3	61*	0
COc1ccc(/C=C/C(=O)OCC(=O)Nc2ncc(Cl)cc2Cl)cc1	2	0	0	1.1*	17	-1
CCOC(=O)c1c(C)[nH]c(C(=O)OCC(=O)N(C)CC(=O)Nc2ccccc2Cl)c1C	3	-1	2	1.0*	6	-3
COc1ccc(Nc2nc(C)c(-c3ccccc3)s2)cc1	6.2*	1	8	0	-1	1
CCCCn1c(SCC(=O)NCCOC)nc2ccc(N3CCOCC3)cc2c1=O	-2	4.8*	-2	-1	25	0
SMILES	hcDAF12 agonist	DAX1 inh-1	hgDAF12 agonist	ssDAF12 agonist	AHR act	DAX1 inh-2
Cc1cccc(C(=O)Nc2cc(=O)n(C)c(=O)n2C)c1	-1	1	0	-1	6	1
COc1ccccc1OC[C@H](O)CO	0	-1	-1	-1	-1	0
CCOc1ccc(NC(=O)C(Cc2ccccc2)N2C(=O)c3cccc4cccc(c34)C2=O)cc1 (stereo not drawn)	6.0*	/	-2	1	16	0
O=C(c1ccc(CNS(=O)(=O)c2ccc(Br)cc2)cc1)N1CCCCC1	-2	0	-1	-1	0	0
CCNC(=S)NNC(=O)c1csc(CC)c1	-1	7.0*	6	-1	2	0
CCN(c1ccccc1)S(=O)(=O)c1ccc(Cl)c(NC(=O)COC(=O)c2cc(O)c3ccccc3c2O)c1	/	/	/	/	123*	/
Cc1ccc(C2N=C(N)Nc3nc4ccccc4n32)cc1 (stereo not drawn)	0	2	-3	-1	1	0
CCN(CC(=O)Nc1ccccc1C(F)(F)F)C(=O)C1CCC1	1	4	0	-1	-1	2
COc1ccc(CCn2c(-c3ccccc3)nc3c(c(=O)c4ccccc4n3C)c2=O)cc1	5.8*	/	-2	-1	24	0
Cc1c(C(=O)Nc2nccs2)oc2c(Cl)cccc12	5	2	7	1.3*	55*	1
CC(=O)C1=C(C)NC(=S)NC1c1ccc(F)cc1 (stereo not drawn)	0	/	0	0	/	1
COc1cc(/C=C2/SC(=S)N(Cc3ccccc3)C2=O)ccc1OCC(=O)O	-1	1	1	-1	5	1
Cc1ccc2c(c1)sc1nc(=O)n(-c3ccccc3)c(=O)n12	2	3	12*	-1	-4	2
COC(=O)c1ccc2nc(-c3ccco3)c(Cc3ccccc3OC)n2c1	2	/	6	1.3*	/	-2
CCOC(=O)c1c(C)[nH]c(C2=NNC(=Nc3ccccc3)SC2)c1C	2	1	2	-2	/	0
COc1cc(CNCCc2ccc(S(N)(=O)=O)cc2)ccc1OCC(=O)NC(C)(C)C	0	0	1	-2	49*	0
COc1cccc(CNC(=O)[C@H]2CCCN2C(=O)[C@H]2CCCN2C(=O)N2CCOCC2)c1	0	/	-1	-1	/	0

Bioassay records from PubChem BioAssay.
